{"source": "ChEMBL document CHEMBL4888484", "about": "“Replenishing the malaria drug discovery pipeline: Screening and hit evaluation of the MMV Hit Generation Library 1 (HGL1) against asexual blood stage Plasmodium falciparum ,using a nano luciferase reporter read-out” (2022)", "note": "In all, about 4,800 compounds went through this assay and about 410 (8.5%) showed an effect of 50% or more. Shown is part of a subset that was picked to be rich in strong results."}
{"test_system": "Plasmodium falciparum", "test": "Confirmatory screen in NF54 pLDH assay, in single point, at 2uM, 72h", "assay_type": "functional, Erythrocyte", "settings": "timepoint 72 hour", "units": {"% Inhibition": "%"}}
{"compound": "O=C(Nc1nnc(C2CC2)s1)[C@@H]1Cc2ccccc2O1", "% Inhibition": 5}
{"compound": "CCc1ccc(NC(=O)Cn2c(=O)ncc3cc(S(=O)(=O)N4CCCC[C@@H]4C)ccc32)cc1", "% Inhibition": 11}
{"compound": "Cc1[nH]c2nc3ccccc3n2c(=O)c1Cc1ccccc1Cl", "% Inhibition": -15}
{"compound": "O=C1C2CC=CCC2C(=O)N1CNc1ccc(Cl)cc1", "note": "(stereo not given)", "% Inhibition": -9}
{"compound": "O=C(CCNC(=O)C1CC1c1c(F)cccc1Cl)NC1CCS(=O)(=O)C1", "note": "(stereo not given)", "% Inhibition": -19}
{"compound": "Cc1nn(-c2nc3ccccc3[nH]2)c(O)c1Cc1ccccc1", "% Inhibition": 17}
{"compound": "COc1cc(C(=O)NC(C)(C)c2c(C)noc2C)on1", "% Inhibition": 7}
{"compound": "COc1cccc(-c2cc(O)cc(CC[C@H]3CCCCN3)c2)n1", "% Inhibition": 89}
{"compound": "CCn1nccc1C(=O)NC1CCN(c2nnc3ccc(Cl)cn23)CC1", "% Inhibition": 10}
{"compound": "O=C(C[C@H]1CCCN1c1ccnc(C2CC2)n1)c1ccco1", "% Inhibition": 12}
{"compound": "CC(C)(C)NC(=O)CNC(=O)c1cccc(F)c1", "% Inhibition": -8}
{"compound": "COc1ccc(NC(=O)CCC(=O)N2CCc3ccccc3C2)cc1", "% Inhibition": 6}
{"compound": "CCn1cc(Cl)c(C(=O)N(C2CCCCC2)C2CCCCC2)n1", "% Inhibition": 10}
{"compound": "O=C(CN1C[C@@H](c2ccccc2)Oc2ccccc2C1=O)Nc1ccccc1", "% Inhibition": -14}
{"compound": "Clc1ccccc1COc1ccc(CNC2CCCCC2)cc1", "% Inhibition": 7}
{"compound": "Cc1ccc(-c2ccnn2C)cc1NC(=O)[C@H]1CCCOC1", "% Inhibition": 13}
{"compound": "Cc1c(C(=O)Nc2cccc(S(=O)(=O)NC3CC3)c2)cnn1C", "% Inhibition": 12}
{"compound": "Cc1cc(C)n(CCC(=O)N2CC[C@H](c3nc(C4CCOCC4)no3)C2)n1", "% Inhibition": 9}
{"compound": "Cc1nn2c(-c3ccc(-c4ccccc4)cc3)ccnc2c1Br", "% Inhibition": 9}
{"compound": "Cc1ccccc1N1CCN(C(=O)c2ccc3ncccc3c2)CC1", "% Inhibition": 9}
{"compound": "CC1CC(C(=O)Nc2[nH]c(=O)ncc2F)CC(C)(C)C1", "note": "(stereo not given)", "% Inhibition": 84}
{"compound": "Cc1nscc1C(=O)Nc1cccc(OCCN2CCCC2)c1", "% Inhibition": -15}
{"compound": "CCOc1ccc(NC(=O)c2cn3nc(-c4ccc(OCC)cc4)cc3nc2C2CCN(C(=O)OC(C)(C)C)CC2)cc1", "% Inhibition": 16}
{"compound": "CC[C@](O)(C(=O)N(C)Cc1ncon1)c1cccc(Cl)c1", "% Inhibition": -13}
{"compound": "Cc1cc([C@H](Nc2ccccn2)c2ccccc2)c(NC(=O)c2ccccc2)s1", "% Inhibition": 3}
{"compound": "O=C(Nc1ccc(F)cc1)c1c(-c2ccc(Cl)cc2)nc2n1CCS2(=O)=O", "% Inhibition": -4}
{"compound": "CC[C@H](O)CCNC(=O)Nc1ncc(CC(C)C)s1", "% Inhibition": 2}
{"compound": "c1csc(CNC2CCCCCCC2)c1", "% Inhibition": -2}
{"compound": "Cc1cnn(CCCNC(=O)c2ccc3[nH]c4c(c3c2)CCCC4)c1", "% Inhibition": 5}
{"compound": "Oc1nc(N2CCOC3(CCCC3)C2)ncc1F", "% Inhibition": 53}
{"compound": "O=C1c2[nH]nc(-c3cccs3)c2[C@@H](c2cccc(O)c2)N1c1nccs1", "% Inhibition": 5}
{"compound": "CC1=NN(S(=O)(=O)c2ccc(F)cc2)C(=O)c2ccccc2O1", "% Inhibition": 5}
{"compound": "Cc1noc(C)c1NS(=O)(=O)c1ccc2c(c1)OCCCO2", "% Inhibition": 0}
{"compound": "Clc1cccc(N2CCN(Cc3nc(-c4ccco4)no3)CC2)c1", "% Inhibition": -1}
{"compound": "C[n+]1ccc(-c2ncc(-c3ccccc3)o2)c2ccccc21", "% Inhibition": 62}
{"compound": "COc1ccccc1CC(=O)N(c1nc(C)cs1)C1CC1", "% Inhibition": -8}
{"compound": "CC[C@H]1Cn2c(C(=O)NC3CCCC3)cc3c(Cl)ccc(c32)O1", "% Inhibition": -11}
{"compound": "O=C(CN1CCN(Cc2cccc(Cl)c2)C1=O)N1CCN(c2ccccc2)CC1", "% Inhibition": 4}
{"compound": "Cc1c(Br)c(C)n(NC(=O)c2cnn(Cc3ccccc3)c2)c(=O)c1C#N", "% Inhibition": -15}
{"compound": "Cc1ccc(/C=C(\\C(=O)NC[C@H]2CCCO2)n2ccccc2=O)cc1", "% Inhibition": 12}
{"compound": "COc1ccc2cc3n(c2c1)C[C@](C(=O)NC1CCCCCC1)(c1ccccc1)N(Cc1ccccc1F)C3=O", "% Inhibition": -26}
{"compound": "COc1ccc(CCNC(=O)CCCC(=O)NCc2ccccc2)cc1OC", "% Inhibition": -14}
{"compound": "COc1ccc2cccc(NC(=O)c3cc(-c4cc(OC)c(OC)c(OC)c4)n[nH]3)c2n1", "% Inhibition": 51}
{"compound": "CC1CCC(N2CC(C(=O)N(C3CC3)C(C)C(C)C)CC2=O)CC1", "note": "(stereo not given)", "% Inhibition": 1}
{"compound": "COc1cccc(C(=O)C[n+]2cc(-c3ccc(Br)cc3)n(C)c2N)c1", "% Inhibition": 4}
{"compound": "CCC(CC)C(=O)Nc1cccc(Cl)c1C", "% Inhibition": 4}
{"compound": "CCCCC(=O)N1CCc2[nH]nc(C(=O)NCCc3ccc(OC)cc3)c2C1", "% Inhibition": 2}
{"compound": "O=C(CCn1nc2ccccn2c1=O)N1CC(CC(F)F)C1", "% Inhibition": 6}
{"compound": "CCN1CCN(C2CCN(c3ncc(F)c(OC)n3)CC2)CC1", "% Inhibition": 50}
{"compound": "COc1ccc(C)cc1NC(=O)[C@H]1CCCN(c2cn[nH]c(=O)c2)C1", "% Inhibition": -8}
{"compound": "Cc1cc(C)c(S(=O)(=O)Cc2ccccc2)c(O)n1", "% Inhibition": 12}
{"compound": "Cc1ccc(C(=O)N2CC(n3cnnc3C)C2)cc1F", "% Inhibition": -17}
{"compound": "COc1ccc(NC(=O)CN2N=C(C(=O)Nc3ccc(F)cc3)CCC2=O)cc1", "% Inhibition": -1}
{"compound": "COc1cccc(NC(=O)Cn2c(C)ccc(NS(=O)(=O)c3ccc(C)cc3)c2=O)c1", "% Inhibition": 59}
{"compound": "CC(NC(=O)C1CCC1)C(=O)Nc1ccn(C(C)c2ccccc2)n1", "note": "(stereo not given)", "% Inhibition": -6}
{"compound": "CCOc1c(Br)cc(Cl)cc1NCC(=O)NC(=O)NC", "% Inhibition": 14}
{"compound": "Cc1ccc(COc2cccc(CNC3CC3)c2)cc1", "% Inhibition": -1}
{"compound": "O=S1(=O)CCC(NCCC2CCCO2)c2cc(F)c(F)cc21", "note": "(stereo not given)", "% Inhibition": -1}
{"compound": "Nc1nc(N2CCN(c3ccc(F)c(Cl)c3)CC2)cc([C@H]2C[C@@H](N)C2)n1", "% Inhibition": 34}
{"compound": "c1ccc(N2CCN(C3CCN(Cc4ccncc4)CC3)CC2)cc1", "% Inhibition": -2}
{"compound": "Cc1ccc(S(=O)(=O)N2CC(C)N(C(=O)N3CCOCC3)C2C)cc1", "note": "(stereo not given)", "% Inhibition": 14}
{"compound": "O=C(CN1CCC(c2ccc(F)c(F)c2)CC1)NCc1cccnc1", "% Inhibition": -8}
{"compound": "O=S(=O)(c1cccc(Cl)c1)N1CCc2nc(N3CCCCC3)nc(Oc3ccccc3)c2C1", "% Inhibition": 78}
{"compound": "CON(C)C[C@H](O)Cn1cc(Nc2ncnc3cc(F)ccc23)cn1", "% Inhibition": 5}
{"compound": "Cc1cc(Br)cc(N[C@H](c2cccnc2)c2ncc[nH]2)c1", "% Inhibition": 6}
